“And” between values parts separate entries of the source, which are not always exact repeats. Equal entries are not always repeated. The campaign covered roughly 5,500 compounds. About 2,000 (36%) were called active. Roughly 18% stayed inconclusive and do not appear here. No stated cut-off is given here; in the data, active means normalized growth mostly below about 0.91 (no sharp cut-off); inconclusive means no clear call, values can overlap the other calls; inactive means mostly above about 0.92. Some of the results follow.
Assay: chemical genetic growth profiling, strain panel (AID 1159580);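 further: tested at 20 µM; growth read once vehicle control cultures reached saturation at 30 °C; 1 = growth at the plate median or of vehicle wells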
Settings: growth OD

Measured: normalized growth

CC12CC3CC(C)(C1)CC(N)(C3)C2
inactive: S. cerevisiae deletion strains, locus YJR075W, strain HOC1, stronger effect = lower value 1.01 | S. cerevisiae deletion strains, locus YKL009W, strain mrt4, stronger effect = lower value 1.03 | S. cerevisiae deletion strains, locus YKL068W, stronger effect = lower value 0.999 | S. cerevisiae deletion strains, locus YKL085W, strain MDH1 (second series), stronger effect = lower value 0.996 | S. cerevisiae deletion strains, locus YKL085W, strain MDH1, stronger effect = lower value 0.996 | S. cerevisiae deletion strains, locus YKL160W, strain elf1, stronger effect = lower value 1 | S. cerevisiae deletion strains, locus YKL190W, strain CNB1, stronger effect = lower value 0.999 | S. cerevisiae deletion strains, locus YKR001C, strain vps1, stronger effect = lower value 1.02 | S. cerevisiae deletion strains, locus YKR026C, strain gcn3, stronger effect = lower value 0.982 | S. cerevisiae deletion strains, locus YKR091W, strain srl3, stronger effect = lower value 0.99 | S. cerevisiae deletion strains, locus YLL001W, strain dnm1, stronger effect = lower value 0.972 | S. cerevisiae deletion strains, locus YLL026W, stronger effect = lower value 0.995 | S. cerevisiae deletion strains, locus YLL041C, strain sdh2, stronger effect = lower value 0.997 | S. cerevisiae deletion strains, locus YLR027C, strain aat2, stronger effect = lower value 0.991 | S. cerevisiae deletion strains, locus YLR039C, strain RIC1, stronger effect = lower value 1.04 | S. cerevisiae deletion strains, locus YLR058C, strain SHM2, stronger effect = lower value 0.999 | S. cerevisiae deletion strains, locus YLR102C, strain apc9, stronger effect = lower value 0.996 | S. cerevisiae deletion strains, locus YLR113W, strain HOG1, stronger effect = lower value 0.996 | S. cerevisiae deletion strains, locus YLR221C, strain rsa3, stronger effect = lower value 1 | S. cerevisiae deletion strains, locus YLR258W, strain gsy2, stronger effect = lower value 1 | S. cerevisiae deletion strains, locus YLR262C, strain YPT6 (second series), stronger effect = lower value 1 | S. cerevisiae deletion strains, locus YLR262C, strain YPT6, stronger effect = lower value 0.979 | S. cerevisiae deletion strains, locus YLR268W, strain sec22, stronger effect = lower value 1.07 | S. cerevisiae deletion strains, locus YLR320W, strain mms22, stronger effect = lower value 1 | S. cerevisiae deletion strains, locus YLR330W, strain CHS5, stronger effect = lower value 1 | S. cerevisiae deletion strains, locus YLR342W, strain FKS1 (second series), stronger effect = lower value 1.01 | S. cerevisiae deletion strains, locus YLR342W, strain FKS1, stronger effect = lower value 0.985 | S. cerevisiae deletion strains, locus YLR357W, strain rsc2, stronger effect = lower value 0.969 | S. cerevisiae deletion strains, locus YLR370C, strain arc18, stronger effect = lower value 0.995 | S. cerevisiae deletion strains, locus YLR371W, strain rom2, stronger effect = lower value 1.01 | S. cerevisiae deletion strains, locus YLR384C, strain iki3, stronger effect = lower value 0.99 | S. cerevisiae deletion strains, locus YLR418C, strain cdc73, stronger effect = lower value 1.01 | S. cerevisiae deletion strains, locus YML016C, strain PPZ1, stronger effect = lower value 0.998 | S. cerevisiae deletion strains, locus YML032C, strain rad52, stronger effect = lower value 1.02 | S. cerevisiae deletion strains, locus YML120C, strain ndi1, stronger effect = lower value 1 | S. cerevisiae deletion strains, locus YML124C, strain tub3, stronger effect = lower value 1.01 | S. cerevisiae deletion strains, locus YMR058W, strain fet3, stronger effect = lower value 0.993 | S. cerevisiae deletion strains, locus YMR078C, strain ctf18, stronger effect = lower value 1 | S. cerevisiae deletion strains, locus YMR125W, strain sto1, stronger effect = lower value 0.975 | S. cerevisiae deletion strains, locus YMR129W, stronger effect = lower value 0.979 | S. cerevisiae deletion strains, locus YMR205C, strain PFK2, stronger effect = lower value 0.993 | S. cerevisiae deletion strains, locus YMR223W, strain ubp8, stronger effect = lower value 0.986 | S. cerevisiae deletion strains, locus YMR231W, strain pep5, stronger effect = lower value 0.982 | S. cerevisiae deletion strains, locus YMR263W, strain SAP30, stronger effect = lower value 1.01 | S. cerevisiae deletion strains, locus YMR307W, strain GAS1, stronger effect = lower value 0.964 and 0.971 | S. cerevisiae deletion strains, locus YNL067W, strain RPL9B, stronger effect = lower value 1.02 | S. cerevisiae deletion strains, locus YNL071W, strain lat1, stronger effect = lower value 0.986 | S. cerevisiae deletion strains, locus YNL128W, strain TEP1, stronger effect = lower value 1.01 | S. cerevisiae deletion strains, locus YNL153C, strain GIM3, stronger effect = lower value 1.01 | S. cerevisiae deletion strains, locus YNL175C, strain NOP13, stronger effect = lower value 0.994 | S. cerevisiae deletion strains, locus YNL183C, strain NPR1, stronger effect = lower value 0.935 | S. cerevisiae deletion strains, locus YNL197C, strain WHI3, stronger effect = lower value 1 | S. cerevisiae deletion strains, locus YNL209W, strain ssb2, stronger effect = lower value 0.992 | S. cerevisiae deletion strains, locus YNL224C, strain SQS1, stronger effect = lower value 1 | S. cerevisiae deletion strains, locus YNL233W, strain BNI4, stronger effect = lower value 1.01 | S. cerevisiae deletion strains, locus YNL248C, strain rpa49, stronger effect = lower value 0.961 | S. cerevisiae deletion strains, locus YNL250W, strain rad50, stronger effect = lower value 1.01 | S. cerevisiae deletion strains, locus YNL271C, strain bni1, stronger effect = lower value 1.01 | S. cerevisiae deletion strains, locus YNL298W, strain CLA4, stronger effect = lower value 1 | S. cerevisiae deletion strains, locus YNL307C, strain MCK1, stronger effect = lower value 1.01 | S. cerevisiae deletion strains, locus YNL322C, strain KRE1 (second series), stronger effect = lower value 0.993 | S. cerevisiae deletion strains, locus YNL322C, strain KRE1, stronger effect = lower value 0.998 and 0.989 | S. cerevisiae deletion strains, locus YNR049C, strain mso1, stronger effect = lower value 0.986 | S. cerevisiae deletion strains, locus YNR052C, strain pop2, stronger effect = lower value 1.01 | S. cerevisiae deletion strains, locus YOL006C, strain TOP1, stronger effect = lower value 1.05 | S. cerevisiae deletion strains, locus YOL012C, strain htz1 1.4 | S. cerevisiae deletion strains, locus YOL147C, strain pex11, stronger effect = lower value 1 | S. cerevisiae deletion strains, locus YOR001W, strain rrp6, stronger effect = lower value 0.985 | S. cerevisiae deletion strains, locus YOR061W, strain CKA2, stronger effect = lower value 1 | S. cerevisiae deletion strains, locus YOR069W, strain VPS5, stronger effect = lower value 1.01 | S. cerevisiae deletion strains, locus YOR070C, strain gyp1, stronger effect = lower value 0.991 | S. cerevisiae deletion strains, locus YOR080W, strain dia2, stronger effect = lower value 0.986 | S. cerevisiae deletion strains, locus YOR083W, strain WHI5 (second series), stronger effect = lower value 1.03 | S. cerevisiae deletion strains, locus YOR083W, strain WHI5, stronger effect = lower value 0.977 | S. cerevisiae deletion strains, locus YOR106W, strain vam3, stronger effect = lower value 0.993 | S. cerevisiae deletion strains, locus YOR136W, strain idh2, stronger effect = lower value 1.01 | S. cerevisiae deletion strains, locus YOR144C, strain elg1, stronger effect = lower value 1.01 | S. cerevisiae deletion strains, locus YOR184W, strain ser1, stronger effect = lower value 1.01 | S. cerevisiae deletion strains, locus YOR231W, strain MKK1, stronger effect = lower value 0.995 | S. cerevisiae deletion strains, locus YOR265W, strain rbl2, stronger effect = lower value 0.989 | S. cerevisiae deletion strains, locus YOR270C, strain vph1, stronger effect = lower value 0.921 | S. cerevisiae deletion strains, locus YOR290C, strain snf2, stronger effect = lower value 0.997 | S. cerevisiae deletion strains, locus YOR316C, strain cot1, stronger effect = lower value 1 | S. cerevisiae deletion strains, locus YPL051W, strain arl3, stronger effect = lower value 0.986 | S. cerevisiae deletion strains, locus YPL055C, strain LGE1, stronger effect = lower value 1 | S. cerevisiae deletion strains, locus YPL078C, strain atp4, stronger effect = lower value 0.986 | S. cerevisiae deletion strains, locus YPL106C, strain sse1, stronger effect = lower value 1.01 | S. cerevisiae deletion strains, locus YPL240C, strain hsp82, stronger effect = lower value 0.998 | S. cerevisiae deletion strains, locus YPL241C, strain CIN2, stronger effect = lower value 1 | S. cerevisiae deletion strains, locus YPL256C, strain CLN2, stronger effect = lower value 0.971 | S. cerevisiae deletion strains, locus YPR119W, strain clb2, stronger effect = lower value 1 | S. cerevisiae deletion strains, locus YPR141C, strain kar3, stronger effect = lower value 1.01 | S. cerevisiae deletion strains, locus YPR163C, strain tif3, stronger effect = lower value 1.01 | S. cerevisiae deletion strains, locus YPR167C, strain met16, stronger effect = lower value 1 | S. cerevisiae deletion strains, strain wtn01, stronger effect = lower value 1.02 | S. cerevisiae strains, strain wild type, stronger effect = lower value 1.01

Reference: PubChem BioAssay AID1159580 (chemical genetic matrix, 2015)
